Each structure is given as a SMILES string. For some of these results: Entries with a potency or affinity are not part of this list.

Results on eight compounds are retold here after ChEMBL document CHEMBL3988442, “University of Dundee, Small-Polar-MMV Screening Library” (2021).

Design in all cases: scale not given: direction of the effect not stated beside the values
Assay [1] has as its target Protein translocase subunit SecA (Escherichia coli (strain K12)) (UniProt P10408). Kind of assay: Assay to Identify E. coli SecA ATPase Inhibitors. Format: functional. The note with it: 30 µM.
Assay [2] has as its target T1, Ubiquitin-activating enzyme e1, putative (Leishmania donovani (strain BPK282A1)) (UniProt E9BSI1).
T1 sequence (whole entry): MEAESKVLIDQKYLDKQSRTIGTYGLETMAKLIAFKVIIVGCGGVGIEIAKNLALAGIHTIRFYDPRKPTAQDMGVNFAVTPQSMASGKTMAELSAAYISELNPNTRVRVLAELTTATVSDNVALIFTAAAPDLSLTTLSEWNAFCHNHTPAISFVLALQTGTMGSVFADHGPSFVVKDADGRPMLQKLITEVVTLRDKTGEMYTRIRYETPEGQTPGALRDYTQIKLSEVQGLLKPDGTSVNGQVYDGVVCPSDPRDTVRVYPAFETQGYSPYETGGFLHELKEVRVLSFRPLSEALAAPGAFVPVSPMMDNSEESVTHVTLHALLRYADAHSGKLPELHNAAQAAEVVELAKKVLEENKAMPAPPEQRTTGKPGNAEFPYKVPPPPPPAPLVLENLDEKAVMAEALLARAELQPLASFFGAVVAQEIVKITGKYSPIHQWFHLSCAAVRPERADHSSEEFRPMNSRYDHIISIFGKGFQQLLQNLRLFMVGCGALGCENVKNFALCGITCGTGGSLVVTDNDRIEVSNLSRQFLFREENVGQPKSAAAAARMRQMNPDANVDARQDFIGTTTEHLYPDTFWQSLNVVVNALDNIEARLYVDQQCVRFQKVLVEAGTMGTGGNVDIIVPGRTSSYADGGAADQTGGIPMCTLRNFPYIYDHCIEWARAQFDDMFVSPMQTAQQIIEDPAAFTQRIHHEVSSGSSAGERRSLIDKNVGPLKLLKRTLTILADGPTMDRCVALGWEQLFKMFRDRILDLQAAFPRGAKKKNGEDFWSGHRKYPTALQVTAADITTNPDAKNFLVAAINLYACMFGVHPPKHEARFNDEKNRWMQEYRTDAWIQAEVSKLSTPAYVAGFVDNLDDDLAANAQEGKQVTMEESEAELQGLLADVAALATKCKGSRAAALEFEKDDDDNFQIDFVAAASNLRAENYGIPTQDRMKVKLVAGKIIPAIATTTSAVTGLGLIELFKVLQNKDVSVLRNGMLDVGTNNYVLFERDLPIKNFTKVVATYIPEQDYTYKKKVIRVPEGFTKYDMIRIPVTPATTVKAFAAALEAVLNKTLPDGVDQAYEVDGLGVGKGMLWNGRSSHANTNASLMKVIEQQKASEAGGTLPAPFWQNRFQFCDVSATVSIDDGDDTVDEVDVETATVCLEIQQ
Kind of assay: Leishmania donovani Ubiquitin Activating Enzyme (LdE1). Format: functional. The note with it: 30 µM.

The target in assay [3] is AMP-activated protein kinase, AMPK (Homo sapiens) (UniProt P54646+O43741+P54619+Q9UGJ0+Q9Y478+Q13131+Q9UGI9). Kind of assay: AMP-dependent Kinase enzyme assay. An in vitro enzyme assay that detects ADP turnover that is directly proportional to AMPK activity. This uses naive AMPK that is activated during the assay with MK-8722. Format: functional. The note with it: 30 µM.

The target in assay [4] is Sialic acid-binding Ig-like lectin 9 (Homo sapiens) (UniProt Q9Y336). Kind of assay: Hs-Siglec9 ALPHAscreen SOP 20170721. The note with it: 10 µM.
Sialic acid-binding Ig-like lectin 9 (Homo sapiens), sequence (Q9Y336 whole entry): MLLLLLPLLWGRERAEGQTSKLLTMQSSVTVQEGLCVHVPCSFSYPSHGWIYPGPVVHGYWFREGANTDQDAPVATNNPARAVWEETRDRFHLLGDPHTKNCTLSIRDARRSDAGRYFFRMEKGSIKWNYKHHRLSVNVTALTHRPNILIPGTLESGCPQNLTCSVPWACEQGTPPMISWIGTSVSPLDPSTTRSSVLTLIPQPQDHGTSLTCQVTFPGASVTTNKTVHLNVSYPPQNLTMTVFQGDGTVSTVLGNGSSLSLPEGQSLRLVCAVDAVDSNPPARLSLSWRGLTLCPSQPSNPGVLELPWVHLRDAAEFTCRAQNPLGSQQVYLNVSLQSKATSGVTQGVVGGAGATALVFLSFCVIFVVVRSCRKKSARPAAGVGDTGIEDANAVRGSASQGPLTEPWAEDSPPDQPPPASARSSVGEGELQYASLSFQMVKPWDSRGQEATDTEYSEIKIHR
Assay [5] concerns Trypanosoma cruzi. The assay can be described thus: Trypanosoma cruzi phosphomannomutase and mannose-1-phosphate guanylyltransferase assay. In kind it is functional. The note with it: 10 µM.
Assay [6] addresses T2, Arginase-2, mitochondrial (Homo sapiens) (UniProt P78540).
T2 sequence (whole entry): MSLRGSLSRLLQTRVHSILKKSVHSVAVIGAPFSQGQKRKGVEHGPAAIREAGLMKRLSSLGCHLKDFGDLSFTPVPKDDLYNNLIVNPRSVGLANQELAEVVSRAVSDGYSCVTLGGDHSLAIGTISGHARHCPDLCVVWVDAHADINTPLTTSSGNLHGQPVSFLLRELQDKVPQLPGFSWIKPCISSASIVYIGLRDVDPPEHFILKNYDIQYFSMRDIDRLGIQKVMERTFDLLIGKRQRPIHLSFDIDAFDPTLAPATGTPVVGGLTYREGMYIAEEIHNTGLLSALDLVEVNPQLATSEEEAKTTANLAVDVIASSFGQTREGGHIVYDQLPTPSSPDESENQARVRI
Kind of assay: in vitro enzyme assay to detect the production of urea directly proportional to the activity of Arginase II. Also: in the data most compounds retested in dose-response had high values. In kind it is functional. The conditions noted are these: 33.3 µM.

For assay [7], the target named is T3, Proteasome subunit beta (Trypanosoma cruzi) (UniProt O96673).
T3 sequence (whole entry): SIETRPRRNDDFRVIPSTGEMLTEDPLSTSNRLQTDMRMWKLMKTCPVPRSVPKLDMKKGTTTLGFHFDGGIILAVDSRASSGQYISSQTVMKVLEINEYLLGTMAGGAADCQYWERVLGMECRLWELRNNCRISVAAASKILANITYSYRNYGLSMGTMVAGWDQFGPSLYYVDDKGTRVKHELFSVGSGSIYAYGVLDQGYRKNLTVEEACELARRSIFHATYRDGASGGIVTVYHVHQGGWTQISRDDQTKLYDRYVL
The assay can be described thus: Trypanosoma cruzi proteasome chymotrypsin-like activity (TcProtChymo) assay. Also: in the data most compounds retested in dose-response had high values. Format: functional. The conditions noted are these: 9.37 µM.

For assay [8], the species on record is Homo sapiens. The assay can be described thus: To identify inhibition of the IFN signalling (Jak-Stat) pathway via expression of an eGFP reporter gene under the control of an IFN-stimulated response element (ISRE) containing MxA promoter. In kind it is functional. The conditions noted are these: 30 µM.
Assay [9] addresses T4, Tyrosyl-tRNA synthetase, putative (Trypanosoma cruzi (strain CL Brener)) (UniProt Q4DSP6).
T4 sequence (whole entry): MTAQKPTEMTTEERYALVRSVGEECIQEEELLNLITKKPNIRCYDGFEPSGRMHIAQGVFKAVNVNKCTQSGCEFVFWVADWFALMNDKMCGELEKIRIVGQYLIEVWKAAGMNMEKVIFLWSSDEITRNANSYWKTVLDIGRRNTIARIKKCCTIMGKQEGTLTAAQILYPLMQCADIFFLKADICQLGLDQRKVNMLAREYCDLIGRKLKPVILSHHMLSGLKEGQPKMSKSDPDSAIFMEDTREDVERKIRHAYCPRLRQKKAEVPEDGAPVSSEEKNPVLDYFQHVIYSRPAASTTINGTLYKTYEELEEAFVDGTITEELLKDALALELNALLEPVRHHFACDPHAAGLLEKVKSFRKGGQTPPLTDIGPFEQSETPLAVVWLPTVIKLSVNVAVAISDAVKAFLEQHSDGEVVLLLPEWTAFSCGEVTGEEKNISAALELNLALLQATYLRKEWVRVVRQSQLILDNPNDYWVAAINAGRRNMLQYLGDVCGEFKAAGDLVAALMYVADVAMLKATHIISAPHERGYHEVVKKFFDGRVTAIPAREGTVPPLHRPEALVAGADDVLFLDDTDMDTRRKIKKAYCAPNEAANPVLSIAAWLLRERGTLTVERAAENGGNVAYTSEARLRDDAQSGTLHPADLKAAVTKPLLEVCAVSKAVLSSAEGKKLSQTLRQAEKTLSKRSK
Kind of assay: Trypanosoma cruzi tyrosyl tRNA synthetase (TcYRS) _High Tyrosine SOP. Also: in the data most compounds retested in dose-response had high values. Format: functional. The note with it: 30 µM.

Assay [10] concerns the target T4, Tyrosyl-tRNA synthetase, putative (Trypanosoma cruzi (strain CL Brener)). The assay can be described thus: Trypanosoma cruzi tyrosyl tRNA synthetase (TcYRS) SOP. Format: functional. The note with it: 30 µM.
The target of assay [11] is Chromo domain-containing protein 1 (Saccharomyces cerevisiae (strain ATCC 204508 / S288c) (Baker's yeast)) (UniProt P32657). Kind of assay: ScCHD-1 Enzyme Inhibition Assay. Also: in the data most compounds retested in dose-response had high values. Format: functional. The note with it: 30 µM.
Chromo domain-containing protein 1 (Saccharomyces cerevisiae (strain ATCC 204508 / S288c) (Baker's yeast)), sequence (P32657 whole entry, the tested form may be a part): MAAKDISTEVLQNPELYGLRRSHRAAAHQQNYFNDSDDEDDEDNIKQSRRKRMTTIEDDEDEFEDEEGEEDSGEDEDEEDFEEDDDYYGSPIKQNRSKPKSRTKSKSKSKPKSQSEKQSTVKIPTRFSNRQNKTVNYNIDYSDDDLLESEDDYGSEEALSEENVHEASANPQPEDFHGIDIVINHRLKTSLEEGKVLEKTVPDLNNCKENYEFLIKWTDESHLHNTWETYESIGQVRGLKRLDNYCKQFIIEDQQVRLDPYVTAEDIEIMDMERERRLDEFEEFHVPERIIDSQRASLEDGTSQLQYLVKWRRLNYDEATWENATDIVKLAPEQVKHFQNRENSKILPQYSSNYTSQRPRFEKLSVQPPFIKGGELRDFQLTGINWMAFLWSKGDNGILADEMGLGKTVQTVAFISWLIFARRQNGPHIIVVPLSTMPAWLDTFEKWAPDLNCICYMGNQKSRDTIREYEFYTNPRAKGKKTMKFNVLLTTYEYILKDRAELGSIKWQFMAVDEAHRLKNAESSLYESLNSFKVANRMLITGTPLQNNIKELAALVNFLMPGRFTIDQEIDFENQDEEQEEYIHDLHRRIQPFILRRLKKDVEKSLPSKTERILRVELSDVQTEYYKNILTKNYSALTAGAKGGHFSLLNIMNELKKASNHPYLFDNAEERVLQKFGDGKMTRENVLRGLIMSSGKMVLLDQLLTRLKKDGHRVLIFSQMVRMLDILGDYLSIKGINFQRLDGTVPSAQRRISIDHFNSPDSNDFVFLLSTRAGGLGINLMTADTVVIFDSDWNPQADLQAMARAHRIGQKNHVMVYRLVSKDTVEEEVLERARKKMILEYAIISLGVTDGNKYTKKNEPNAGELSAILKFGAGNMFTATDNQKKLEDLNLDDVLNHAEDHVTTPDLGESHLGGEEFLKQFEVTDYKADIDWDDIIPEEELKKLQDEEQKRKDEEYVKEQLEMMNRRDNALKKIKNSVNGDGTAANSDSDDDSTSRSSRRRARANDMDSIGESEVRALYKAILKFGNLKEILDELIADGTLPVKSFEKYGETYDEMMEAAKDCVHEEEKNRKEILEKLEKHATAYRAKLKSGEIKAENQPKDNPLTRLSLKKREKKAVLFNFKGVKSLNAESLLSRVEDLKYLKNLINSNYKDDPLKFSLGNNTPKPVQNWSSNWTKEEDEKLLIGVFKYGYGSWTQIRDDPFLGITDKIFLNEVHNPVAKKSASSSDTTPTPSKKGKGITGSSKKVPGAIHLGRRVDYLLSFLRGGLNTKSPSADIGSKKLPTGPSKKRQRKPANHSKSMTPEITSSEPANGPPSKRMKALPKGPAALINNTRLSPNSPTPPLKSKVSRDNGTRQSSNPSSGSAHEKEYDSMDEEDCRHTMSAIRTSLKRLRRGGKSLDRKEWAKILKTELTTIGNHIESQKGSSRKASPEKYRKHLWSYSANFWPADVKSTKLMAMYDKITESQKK

Protein translocase subunit SecA (Escherichia coli (strain K12)), sequence (P10408 whole entry): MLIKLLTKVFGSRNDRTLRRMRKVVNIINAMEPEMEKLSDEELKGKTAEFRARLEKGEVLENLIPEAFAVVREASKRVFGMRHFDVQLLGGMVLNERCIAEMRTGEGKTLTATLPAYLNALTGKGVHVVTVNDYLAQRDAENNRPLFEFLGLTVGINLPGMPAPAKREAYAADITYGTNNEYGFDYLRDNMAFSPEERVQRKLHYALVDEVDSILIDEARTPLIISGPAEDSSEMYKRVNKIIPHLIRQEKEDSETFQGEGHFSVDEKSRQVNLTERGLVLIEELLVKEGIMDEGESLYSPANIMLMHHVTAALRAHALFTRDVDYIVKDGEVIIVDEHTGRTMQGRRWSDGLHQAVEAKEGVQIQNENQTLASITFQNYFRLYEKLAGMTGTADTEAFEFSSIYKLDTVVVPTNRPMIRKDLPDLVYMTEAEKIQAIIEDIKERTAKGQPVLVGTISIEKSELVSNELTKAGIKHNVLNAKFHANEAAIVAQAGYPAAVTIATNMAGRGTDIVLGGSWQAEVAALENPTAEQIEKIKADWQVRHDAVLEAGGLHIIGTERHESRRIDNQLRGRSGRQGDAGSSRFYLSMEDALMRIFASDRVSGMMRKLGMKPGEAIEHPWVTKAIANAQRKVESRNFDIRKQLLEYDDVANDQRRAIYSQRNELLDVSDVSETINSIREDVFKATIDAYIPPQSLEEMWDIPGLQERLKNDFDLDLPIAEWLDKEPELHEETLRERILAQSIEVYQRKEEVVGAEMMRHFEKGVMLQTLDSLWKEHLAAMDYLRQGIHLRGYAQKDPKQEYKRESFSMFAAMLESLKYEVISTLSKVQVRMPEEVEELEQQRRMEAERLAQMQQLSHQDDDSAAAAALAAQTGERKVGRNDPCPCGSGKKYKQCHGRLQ

As to `CN(C(=O)C1CSCN1S(=O)(=O)c1ccc(F)cc1)C1CC1` (stereo not drawn), the Percent Effect is -6.46% in assay [1]; 0% in assay [2]; -0.918% in assay [3]; 1.18% in assay [4]; -5.57% in assay [5]; -2.73% in assay [6]. The Percent Effect was 6.27% in [7]; -19.6% in assay [8]; 3.23% in assay [9]; 11.1% in [10]; 0.714% in [11].
On to `CNc1cc(N2CCCC2CNCc2ccc(Cl)o2)ncn1` (stereo not drawn), for which the Percent Effect is -6.85% in assay [1]; 13.5% in [2]; -2.54% in assay [3]; 43.1% in [4]; 8.98% in assay [5]; 16.2% in assay [6]. Besides, the Percent Effect in [7] amounted to 18.9%; in assay [8] it was 22%; in assay [9], 15.8%; in [10], 23.2%; in [11], 89.7%.
For `Cc1ccc(-c2cn[nH]c2C2CCCN(c3nccc(N)n3)C2)cc1` (stereo not drawn), the Percent Effect in assay [1] was -2.69%; in assay [2], 20.8%; in assay [3], 46.7%; in [4], 15.4%; in assay [5], 5.15%; in assay [6] it was -1.77%. The Percent Effect in [7] amounted to 25.6%; in assay [8] it was 37.1%; in assay [9], 7.37%; in [10], 20.5%; in assay [11], 3.03%.
On to `Cc1cnn(CC2CCCN2CC(=O)N(C)CCC#N)c1` (stereo not drawn), for which the Percent Effect in assay [1] is -1.24%; in [2], -5.41%; in assay [3] it was -5.26%; in assay [4], 5.88%; in assay [5], -0.386%; in assay [6], -0.476%. For the same compound, the Percent Effect is 11.4% in assay [7]; -14.1% in assay [8]; -2.65% in assay [9]; -2.44% in assay [10]; 91.2% in assay [11].
With `COc1cccc(C2CC(=O)Nc3nc(N)sc32)c1OC` (stereo not drawn), the Percent Effect in assay [1] was 70.6%; in assay [2], 26.3%; in assay [3] it was -56.4%; in [4], -2.19%; in assay [5] it was 7.3%; in assay [6] it was 21.3%. Besides, the Percent Effect in assay [7] is 10.3%; in [8] it was -3.92%; in assay [9] it was -4.25%; in assay [10] it was -36.4%; in [11] it was -8.65%.
In the case of `O=C(NC1CCCC1)N1CCCC(c2nccn2Cc2ccncc2)C1` (stereo not drawn), the Percent Effect in assay [1] was -3.14%; in assay [2], 4.17%; in assay [3], 2.03%; in assay [4], 9.67%; in [5], 8.07%; in assay [6] it was -0.883%. The Percent Effect in [7] is 7.54%; in [8], -38.2%; in assay [9], 4.21%; in assay [10], 5.13%; in assay [11], -4.06%.
On to `CN1CCN(C2CCN(CC(=O)NCC(F)(F)F)CC2)C1=O`, for which the Percent Effect in [1] was -6.45%; in [2] it was 15.2%; in assay [3], -9.09%; in assay [4], 10.9%; in assay [5] it was 7.46%; in assay [6], -3.8%. Further, the Percent Effect is 5.32% in assay [7]; -11.8% in [8]; 3.45% in assay [9]; 13.9% in assay [10]; -3.32% in [11].
Turning to `O=C(NCCNc1ncccn1)C1CCN(CC(F)(F)F)CC1`, the Percent Effect in assay [1] was -4.28%; in assay [2], 18.9%; in assay [3], 5.29%; in assay [4] it was 1.52%; in assay [5] it was -6.51%; in assay [6], 0.802%. Further, the Percent Effect is 18.9% in assay [7]; 20.5% in assay [8]; 7.39% in assay [9]; 11.1% in assay [10]; -4.74% in assay [11].
